We go through 30 molecules from ChEMBL document CHEMBL3988442, “University of Dundee, Small-Polar-MMV Screening Library” (2021).

Where only a bound is given, the exact number is not on record here.

For the assay, the target named is T1, Methionyl-tRNA synthetase, putative (Leishmania donovani (strain BPK282A1)) (UniProt E9BF75).
T1 sequence (whole entry): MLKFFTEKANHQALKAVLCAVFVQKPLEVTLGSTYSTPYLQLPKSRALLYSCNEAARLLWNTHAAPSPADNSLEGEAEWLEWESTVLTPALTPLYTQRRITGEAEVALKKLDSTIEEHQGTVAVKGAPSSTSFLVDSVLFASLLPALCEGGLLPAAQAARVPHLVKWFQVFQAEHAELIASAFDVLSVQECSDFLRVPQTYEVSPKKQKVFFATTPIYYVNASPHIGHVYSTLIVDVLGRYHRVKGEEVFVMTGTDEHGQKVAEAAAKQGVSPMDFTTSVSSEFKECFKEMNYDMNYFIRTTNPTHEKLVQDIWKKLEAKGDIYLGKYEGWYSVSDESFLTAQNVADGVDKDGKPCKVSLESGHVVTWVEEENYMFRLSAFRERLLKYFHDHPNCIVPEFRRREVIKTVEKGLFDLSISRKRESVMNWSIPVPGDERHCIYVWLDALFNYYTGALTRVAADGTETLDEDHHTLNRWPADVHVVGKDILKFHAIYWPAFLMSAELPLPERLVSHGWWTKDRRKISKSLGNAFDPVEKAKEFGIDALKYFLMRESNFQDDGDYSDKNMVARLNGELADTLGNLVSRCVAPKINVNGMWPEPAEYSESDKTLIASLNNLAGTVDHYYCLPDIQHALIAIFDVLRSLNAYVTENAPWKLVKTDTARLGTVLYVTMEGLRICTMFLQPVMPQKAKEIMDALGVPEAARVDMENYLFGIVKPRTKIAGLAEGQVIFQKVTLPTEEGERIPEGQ
Description: Leishmania donovani Methionine tRNA synthetase (LdMetRS):v7. Dose response assay. It is filed as functional. Also noted: conc 80 nM, time 150 minutes.

For `CCc1nc(NCCCOC(C)C)c2c3c(sc2n1)CCC3`, the PXC50 by setting is: (MAX_EFFECT 10.56511057) less than 4; (MAX_EFFECT 12.06030151) less than 4.
As to `Cc1sc2nc(-c3cccnc3)nc(N3CCCC(CO)C3)c2c1C` (stereo not given), the PXC50 came to 4.07 (BOTTOM 0.693465662, HILLSLOPE 1.473836838, MAX_EFFECT 56.47668394, TOP 100.0) and 4.06 (BOTTOM -1.655591932, HILLSLOPE 1.509629481, MAX_EFFECT 54.25531915, TOP 100.0).
Take `Cc1sc2nc(CN3CCOCC3)nc(NC(C)(C)CCO)c2c1C`: the PXC50 is less than 4 (MAX_EFFECT 4.371584699) and less than 4 (MAX_EFFECT 8.021390374).
For the molecule `O=C(c1c[nH]cn1)N1CCC(F)(F)C2(CCN(c3cccc(F)c3)C2)C1` (stereo not given), the PXC50 was less than 4 (MAX_EFFECT 45.5399061) and less than 4 (MAX_EFFECT 46.11111111).
As for `Cc1nc(NCc2ccccn2)c2cc(C)sc2n1`, the PXC50 runs as follows: (MAX_EFFECT 3.015075377) less than 4; (MAX_EFFECT 6.633906634) less than 4.
With `CC(C)C[C@H](N)COc1ccc(OC(F)(F)F)c(F)c1`, the PXC50 is, setting by setting: (MAX_EFFECT 10.87420043) less than 4; (MAX_EFFECT 10.97308489) less than 4.
Regarding `CS(=O)(=O)N1CCN(c2ccc3ccc(C(=O)NC4Cc5ccccc5C4)cn23)CC1`, the PXC50 runs as follows: (BOTTOM 1.298239116, HILLSLOPE 2.724135748, MAX_EFFECT 51.19617225, TOP 47.98570818) 5.08; (BOTTOM 7.56395186, HILLSLOPE 1.844448201, MAX_EFFECT 55.57586837, TOP 59.35407924) 4.75.
Regarding `CCc1nc(-n2nc(C)cc2N)c2c3c(sc2n1)CCCC3`, the PXC50 runs as follows: (MAX_EFFECT 9.836065574) less than 4; (MAX_EFFECT 10.69518717) less than 4.
Molecule `Cn1cc(CN2CCC(F)(F)C3(CCN(c4cccc(F)c4)C3)C2)cn1` (stereo not given) had a PXC50 (MAX_EFFECT 7.256235828) of less than 4 and a PXC50 (MAX_EFFECT 17.57009346) of less than 4.
For `O=C(c1ccccc1)C1CCN(c2cncc(-n3cccn3)n2)CC1`, the PXC50 (MAX_EFFECT 17.57719715) was less than 4 and the PXC50 (MAX_EFFECT 27.64084507) is less than 4.
As to `Cc1nc(NC(C)C(=O)O)c2c3c(sc2n1)CCCC3` (stereo not given), the PXC50 reads like this: (MAX_EFFECT 7.035175879) less than 4; (MAX_EFFECT 8.5995086) less than 4.
With `CS(=O)(=O)N1CCN(c2ccc3c(F)cc(C(=O)NC4CCCC4)cn23)CC1`, the PXC50 by setting is: (MAX_EFFECT 12.5) less than 4; (MAX_EFFECT 15.35087719) less than 4.
As to `CCN1CCN(c2nc(-c3cccnc3)nc3sc(C)cc23)CC1`, the PXC50 was less than 4 (MAX_EFFECT 2.18579235) and less than 4 (MAX_EFFECT -3.20855615).
Take `COc1cccc(-c2cc(C(F)(F)F)nc(N(C)C)n2)c1`: the PXC50 (MAX_EFFECT 5.18134715) was less than 4 and the PXC50 (MAX_EFFECT 6.914893617) is less than 4.
`CN(c1ncnc2c1cnn2C)C1CCCN(c2cccnn2)C1` (stereo not given): the PXC50 is, setting by setting: (MAX_EFFECT 40.92592593) less than 4; (MAX_EFFECT 46.94835681) less than 4.
For `CCN(CC)c1ccc2ccc(C(=O)N(CCOC)CCOC)cn12`, the PXC50 by setting is: (MAX_EFFECT 40.55555556) less than 4; (MAX_EFFECT 42.72300469) less than 4.
For `COCCN(Cc1cnn(C)c1)c1nc(C)nc2sccc12`, the PXC50 was less than 4 (MAX_EFFECT 10.70496084) and less than 4 (MAX_EFFECT 11.48825065).
Regarding `Cc1sc2nc(CCN)nc(N3CCC(N4CCCC4)CC3)c2c1C`, the PXC50 is, setting by setting: (MAX_EFFECT 14.62140992) less than 4; (MAX_EFFECT 16.44908616) less than 4.
On to `CCc1nc(NCc2ccccn2)c2cc(C)sc2n1`, for which the PXC50 reads like this: (MAX_EFFECT 5.651105651) less than 4; (MAX_EFFECT 6.030150754) less than 4.
For the molecule `Cc1nc(N2CCNC(=O)C2)c2c(CC(C)C)csc2n1`, the PXC50 by setting is: (MAX_EFFECT 4.371584699) less than 4; (MAX_EFFECT 6.951871658) less than 4.
For `Nc1cc(O)c(Cl)cc1Cl`, the PXC50 by setting is: (MAX_EFFECT 7.034220532) less than 3; (MAX_EFFECT 11.44708423) less than 3.
Take `NCC1CC1c1ccc(Cl)cc1Cl` (stereo not given): the PXC50 reads like this: (BOTTOM -0.51010351, HILLSLOPE 1.132508714, MAX_EFFECT 55.5075594, TOP 100.0) 3.07; (MAX_EFFECT 48.09885932) less than 3.
With `O=c1cc(NCCCNCc2c[nH]c3ccc(Br)cc23)[nH]c2ccccc12`, the PXC50 worked out at 5.79 (BOTTOM 0.0, HILLSLOPE 1.551467474, MAX_EFFECT 106.0606061, TOP 104.4534441) and 5.79 (BOTTOM 0.546192845, HILLSLOPE 1.22385612, MAX_EFFECT 106.0465116, TOP 107.4209254).
Molecule `Cc1cc(C)n(-c2nc(NC3CCCC3)c3c4c(sc3n2)CCCC4)n1` registered a PXC50 (MAX_EFFECT 22.91666667) of less than 4 and a PXC50 (MAX_EFFECT 34.21052632) of less than 4.
Regarding `CCc1nc(N2CCC(C(=O)O)CC2)c2c3c(sc2n1)CCC3`, the PXC50 by setting is: (MAX_EFFECT 11.47540984) less than 4; (MAX_EFFECT 12.29946524) less than 4.
As for `CCCN(CCOC)c1nc(C)nc2sccc12`, the PXC50 is less than 4 (MAX_EFFECT 12.79373368) and less than 4 (MAX_EFFECT 15.14360313).
Consider `Cc1nc(O)cc(C2CCN(c3nc(C)nc4sccc34)CC2)n1`, for which the PXC50 reads like this: (MAX_EFFECT 2.659574468) less than 4; (MAX_EFFECT 5.699481865) less than 4.
In the case of `CC[C@H](C)[C@H](Nc1nc(C)nc2sc3c(c12)CCCC3)C(=O)O`, the PXC50 runs as follows: (MAX_EFFECT 21.80851064) less than 4; (MAX_EFFECT 23.31606218) less than 4.
For the molecule `COCCNc1nc(-n2nc(C)cc2C)nc2sccc12`, the PXC50 by setting is: (BOTTOM 2.201340626, HILLSLOPE 2.387703954, MAX_EFFECT 53.50877193, TOP 100.0) 4.03; (MAX_EFFECT 36.45833333) less than 4.
On to `Cc1nc(N2CCC(C(O)CC(C)C)CC2)c2ccsc2n1` (stereo not given), for which the PXC50 is, setting by setting: (MAX_EFFECT 3.626943005) less than 4; (MAX_EFFECT 4.255319149) less than 4.
